# Reference: PubChem BioAssay (EPA / NIEHS)
# Active and inactive are the calls of the source. Rule for the calls: active = hit-call score of the fitted dose curve at least 0.9, where 1 is the maximum; inactive = score below 0.9.
# Read-out: Monocyte Chemoattractant Protein-1 (MCP1), CCL2 (gene 6347)
# Test: BSK_LPS_MCP1: BioMAP Diversity Plus: LPS Assay for Monocyte Chemoattractant Protein-1 (MCP1) Biomarker Activity (AID 2283081);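 for AC50: secreted MCP-1 protein quantified by ELISA in culture supernatant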
# Details: primary human HUVEC with PBMC; actives raise or lower the signal
# Method in brief: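 LPS-stimulated HUVEC/PBMC co-culture; chemical, 24 h; MCP-1 by ELISA; bidirectional fit vs DMSO; cytotoxicity via SRB (0.1% stain, 10% TCA fix, 560 nm) in parallel wells.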
SMILES,outcome,AC50
CCCCCCCCCCCCCCCCOS(=O)(=O)O,inactive,–
O=C(NO)C1(NS(=O)(=O)c2ccc(Oc3ccc(F)cc3)cc2)CCOCC1,inactive,–
CC(C)CC(C)O (configuration not stated),inactive,–
CC(C)CCCCCCOC(=O)C1CCCCC1C(=O)OCCCCCCC(C)C (configuration not stated),inactive,–
CC(=O)c1ccccc1,inactive,–
c1ccc2cc3ccccc3cc2c1,inactive,–
Cc1ncc([C@@H](CCCCCCc2ccc3c(n2)NCCC3)CC(=O)O)cn1,inactive,–
CC(C)c1nnc2ccc(-c3ocnc3-c3cc(F)ccc3F)cn12,–,4.6 µM (active)
COCc1nnc(-c2ccc[n+]([O-])c2)n1-c1c(Cl)c(Cl)cc2[nH]c(=O)c(=O)[nH]c12,inactive,–
O=C(O)c1cccc(C(=O)O)c1,inactive,–
CCCC(CCC)C(=O)O,inactive,–
C[C@@H](Oc1ccc(CNC(=O)c2cccnc2Oc2ccc3c(c2)OCO3)c(F)c1)C(=O)O,inactive,–
OC[C@H]1O[C@@](CO)(O[C@H]2O[C@H](CO)[C@@H](O)[C@H](O)[C@H]2O)[C@@H](O)[C@@H]1O,inactive,–
CCCCCCCCCC,inactive,–
OCCOCCOCCO,inactive,–
c1ccc2ncccc2c1,inactive,–
COc1cc(C(C)C)c2c(c1)S(=O)(=O)N(COc1cc(=O)n3cccc(OCCN4CCCCC4)c3n1)C2=O,inactive,–
S=P(N1CC1)(N1CC1)N1CC1,inactive,–
OC(O)(C(F)C(O)(O)C(F)(F)F)C(F)(F)F,inactive,–
NCC(F)(F)C(F)(F)C(F)(F)C(F)(F)F,inactive,–
c1ccc2c(c1)-c1cccc3c1c-2cc1ccccc13,inactive,–
Nc1ccn([C@@H]2O[C@H](CO)[C@@H](O)[C@@H]2O)c(=O)n1,inactive,–
